Usually IC50 stands for the concentration needed to halve the response being measured.

This note sets out measurements from PubChem BioAssay AID2556 (The Scripps Research Institute Molecular Screening Center, 2010).

The source made the active and inactive calls. The rule behind the calls is not given here.

A short description of the experiment: xanthine oxidase superoxide generation blockade – biochemical, counter-screen for NOX1 inhibitor project, late-stage follow-up (AID 2556). The following applies: xanthine oxidase superoxide assay. Background: A counterscreen serves to expose hits that act by an unwanted route or on another target.
Turning to `c1ccc2c(c1)Nc1nc3ccccc3nc1N2`, the IC50 is 3.5 µM (active).
`O=C(Oc1ccccc1N1CCCCC1)c1sc2ccccc2c1Cl`: the IC50 is 11.1 µM (inactive).
Regarding `CN(C)c1ccc(NC(=O)Nc2ccc(OCc3ccccc3)cc2)cc1`, the IC50 is 2 µM (active).
`FC(F)(F)c1ccc2c(c1)Nc1ccccc1S2`: the IC50 was 20.7 µM (inactive).
As for `Cc1cc(Cl)ccc1NC(=S)NNC(=S)Nc1ccc(F)cc1`, the IC50 is 11 µM (inactive).
For `COc1cc(-c2nc(-c3ccccc3)c(-c3ccccc3)[nH]2)ccc1O` the value was 11.2 µM (inactive).
